Assay results published in PubChem BioAssay (EPA / NIEHS).
Activity calls are given as the source filed them. Rule for the calls: active = hit-call score of the fitted dose curve at least 0.9, where 1 is the maximum; inactive = score below 0.9.

Test: APR_HepG2_StressKinase_1hr: Apredica 1-hour HepG2 Assay for Stress Kinase (AID 2282906)
Conditions: HepG2 stress kinase (phospho-c-Jun) imaging, actives raise or lower the signal
Experimental: APR_HepG2_1hr is a cell-based, multiplexed-readout assay that uses HepG2, a human liver cell line, with measurements taken at 1 hour after chemical dosing in a 384-well plate.APR_HepG2_StressKinase_1hr is one of 10 assay component(s) measured or calculated from the APR_HepG2_1hr assay. It is designed to make measurements of enzyme activity, a form of enzyme reporter, as detected with fluorescence intensity signals by HCS Fluorescent Imaging technology.Data from the assay component APR_HepG2_StressKinase_1hr was analyzed into 1 assay endpoint. This assay endpoint, APR_HepG2_StressKinase_1hr, was analyzed with bidirectional fitting relative to DMSO as the negative control and baseline of activity. Using a type of enzyme reporter, measures of protein for gain or loss-of-signal activity can be used to understand the signaling at the pathway-level as they relate to the gene . Furthermore, this assay endpoint can be referred to as a primary readout, because this assay has produced multiple assay endpoints where this one serves a signaling function. To generalize the intended target to other relatable targets, this assay endpoint is annotated to the cell cycle intended target family, where the subfamily is stress response.
Cells were treated with dimethyl sulfoxide (DMSO) as a solvent control at a final concentration of 0.5% v/v or with compounds in DMSO with a resulting final DMSO concentration of 0.5% v/v. Compound treatment was done at concentrations of 0.39, 0.78, 1.56, 3.12, 6.24, 12.5, 25, 50, 100, and 200 uM in duplicate on each plate. Cells were treated with compounds for 1, 24, or 72 hr. Carbonyl […] m-chloro-phenylhydrazone (CCCP) and taxol were used as positive controls for mitochondrial function and cytoskeletal stability, respectively; DMSO served as the negative control for this experiment. Cells were fixed by the direct addition of 50 uL formaldehyde in Hank's Balanced Salt Solution (HBSS) to a final concentration of 3.7%. After incubation in the fixation medium for 30 min at room temperature (293-298 K), cells were rinsed twice with HBSS and treated with cell permeabilization buffer (16 uL of 0.5% Triton X-100) for 10 min at room temperature (293-298 K) before labeling. For mitochondrial membrane potential and mitochondrial measurements, pre-fixed cells were incubated with 50 uL of MitoTracker Red CMXRos (Invitrogen) at a concentration of 250 nM for 30 min before fixation. In the remaining cases, post-fixed cells were labeled by incubation with a multiplexed mixture of primary antibodies in HBSS for 60 min at room temperature (293-298 K) to detect immunoreactivity of c-Jun (1:500), phospho-histone H3 (1:100), phospho-histone H2A.x (1:200), p53 (1:400), alpha-tubulin (1:200) and Hoechst 33342 (2 ug/mL). Cells were labeled for multiplexed imaging on two separate plates: a) Hoechst 33342, MitoTracker Red, phospho-histone H3, and alpha-tubulin, and b) Hoechst 33342, phospho-histone H2A.x, and c-Jun. A final rinse with HBSS (50 uL) was performed before analysis. The primary and secondary antibodies for the proteins were phospho-histone H3 (rabbit anti-phospho-histone H3 and FITC-donkey anti-rabbit IgG), phospho-histone H2A.x (mouse anti-phospho-histone H2A.x and FITC-donkey anti-mouse IgG), c-Jun (rabbit anti-phospho-c-Jun and Cy3-donkey anti-rabbit IgG), p53 (sheep anti-p53 and Cy5-donkey anti-sheep IgG), alpha-tubulin (mouse anti-alpha-tubulin and Cy5-donkey anti-mouse IgG). These antibodies are available as the CellCiphr HepG2 assay kit (Millipore).Digital images of each well were captured using a Cellomics ArrayScan VTI (Thermo Scientific Cellomics) (0.8 NA objective, 0.63x optical coupler, and XF-93 filter set) at 20x magnification. The images were acquired using the autofocus feature of the ArrayScan instrument, which entails the following steps. First, the camera focuses on channel 1 (Hoechst 33342), where nuclei are identified. Second, a Z offset of 1 um is used for capturing mitochondria (MitoTracker Red). […]

SMILES | AC50 | outcome
CCCCOCN(C(=O)CCl)c1c(CC)cccc1CC | 47.5 µM (active) | 
N#CN=C1SCCN1Cc1ccc(Cl)nc1 |  | inactive
CNC(=O)N(C)c1nnc(C(C)(C)C)s1 |  | inactive
C=C(C)CN(CC)c1c([N+](=O)[O-])cc(C(F)(F)F)cc1[N+](=O)[O-] |  | inactive
CSC(=O)c1c(C(F)F)nc(C(F)(F)F)c(C(=O)SC)c1CC(C)C |  | inactive
CC(C)(C)C(=O)C(Oc1ccc(Cl)cc1)n1cncn1 (stereo not given) |  | inactive
Nc1c(Cl)c(Cl)nc(C(=O)O)c1Cl |  | inactive
CC(C)C1(C)N=C(c2ncccc2C(=O)O)NC1=O (stereo not given) |  | inactive
CO/N=C(/C1=NOCCO1)c1ccccc1Oc1ncnc(Oc2ccccc2Cl)c1F |  | inactive
COc1cc(OC)nc(NC(=O)NS(=O)(=O)c2ncccc2OCC(F)(F)F)n1 |  | inactive
CC1(C)CCC(=Cc2ccc(Cl)cc2)C1(O)Cn1cncn1 (stereo not given) |  | inactive
CS(=O)(=O)c1ccc(C(=O)C2C(=O)CCCC2=O)c([N+](=O)[O-])c1 |  | inactive
COc1ccc(-c2ccccc2)cc1NNC(=O)OC(C)C |  | inactive
CCCC(=NOCC)C1=C(O)CC(CC(C)SCC)CC1=O (stereo not given) |  | inactive
CCOc1nc(C(Cl)(Cl)Cl)ns1 |  | inactive
Cc1cc(C)nc(Nc2ccccc2)n1 |  | inactive
CC(C)NC(=O)N1CC(=O)N(c2cc(Cl)cc(Cl)c2)C1=O |  | inactive
Cc1nc(N(C)C)nc(OC(=O)N(C)C)c1C |  | inactive
Cc1cnc(C2=NC(C)(C(C)C)C(=O)N2)c(C(=O)O)c1 (stereo not given) |  | inactive
CCN(CC)C(=O)C(C)Oc1cccc2ccccc12 (stereo not given) |  | inactive

SMILES | AC50 | outcome
CC(C)Nc1nc(Cl)nc(NC(C)C)n1 |  | inactive
CCCCC(O)(Cn1cncn1)c1ccc(Cl)cc1Cl (stereo not given) |  | inactive
COC(=O)c1c(C(F)F)nc(C(F)(F)F)c(C2=NCCS2)c1CC(C)C |  | inactive
CCC(C)n1c(=O)[nH]c(C)c(Br)c1=O (stereo not given) |  | inactive
Clc1nc(Cl)nc(Nc2ccccc2Cl)n1 |  | inactive
Nc1c(Cl)c(F)nc(OCC(=O)O)c1Cl |  | inactive
CC1(C)CON(Cc2ccccc2Cl)C1=O |  | inactive
CCNP(=S)(OC)O/C(C)=C/C(=O)OC(C)C (stereo not given) |  | inactive
O=P(O)(O)CCCl |  | inactive
COCC(C)N(C(=O)CCl)c1c(C)csc1C (stereo not given) |  | inactive
CCOP(=O)(OCC)Oc1nc(Cl)c(Cl)cc1Cl |  | inactive
CCOC(=O)C(C)OC(=O)c1cc(Oc2ccc(C(F)(F)F)cc2Cl)ccc1[N+](=O)[O-] (stereo not given) |  | inactive
O=C(O)c1c(Cl)ccc2cc(Cl)cnc12 |  | inactive
CCCN(CC)CC1COC2(CCC(C(C)(C)C)CC2)O1 (stereo not given) |  | inactive
C=CCOC(=O)C(C)(C)OC(=O)c1cc(-n2c(=O)cc(C(F)(F)F)n(C)c2=O)ccc1Cl |  | inactive
CC(C)N1C(=O)c2ccccc2NS1(=O)=O |  | inactive
COC(=O)NC(=S)Nc1ccccc1NC(=S)NC(=O)OC |  | inactive
CC1(C)C(C=C(Cl)Cl)C1C(=O)OC(C#N)c1cccc(Oc2ccccc2)c1 (stereo not given) |  | inactive
CCN(CC)c1nc(C)cc(OP(=S)(OC)OC)n1 |  | inactive
O=c1n(Cl)c(=O)n(Cl)c(=O)n1Cl |  | inactive
